# Measured values reported in PubChem BioAssay (NCATS).
# Inconclusive results are not listed. Values without a mark were called inactive. Calls come from the whole dose curve; as a rule, active = well fitted activation curve with a large enough effect; inconclusive = small, poorly fitted or top-dose-only effect; inactive = flat fitted curve, though single readings scatter.
# Test: Primary redox qHTS assay for identification of artifact compounds. (AID 1845223)
# Conditions: Amplex Red/HRP redox cycling with DTT, fluorescence; series mostly up to 53.8 µM; redox activity (% of DA3003): at the top concentration
# Excerpt: PI: Alexander Tropsha Ph.D.
# UNC Eshelman School of Pharmacy
# University of North Carolina, Chapel Hill, North Carolina
# Hits from high-throughput screening (HTS) of chemical libraries are often false positives due to their interference with the assay detection technology. In response to this problem, we generated the largest publicly available library of chemical liabilities and developed a free webtool to predict HTS artifacts, both of which are described herein. More specifically, we generated, curated, and integrated HTS datasets for thiol reactivity, redox activity, and luciferase (firefly and nano) activity. Using these curated datasets, we developed and validated several Quantitative Structure-Interference Relationship (QSIR) models to predict nuisance behavior. […] These models were employed for virtual profiling of the National Center for Advancing Translational Science's (NCATS) in-house library, and 256 compounds for each assay were selected for the experimental validation of nuisance behavior. The BA for these external predictions ranged from 58 to 78% for compounds within the applicability domains of the models. […] The models developed in this study, along with aggregation models previously developed by our group (SCAM Detective) were implemented in "Liability Predictor," an online tool which may be used as part of chemical library design or for triaging HTS hits. Both the models and the curated datasets are publicly available at https://liability.mml.unc.edu/.
# SEQUENCE No. (e.g., 1, 2, 3, etc.); […] (e.g., Cells, Incubation, Reagent, etc.); VALUE; DESCRIPTION.
# 1; Reagent; 3 uL; Amplex Red and HRP mixture.
# 2; Compounds and control; 16 nL; Kalypsis pin tool (Wako USA) equipped with a 1536-well pin head. […]
# 6; Detection; Fluorescence, ViewLux microplate reader, 525 nm excitation, 598 nm emission.
# NOTES (numbers refer to Sequence numbers above)
# 1. 3 uL of a mixture containing Amplex Red (25 uM final concentration) and horseradish peroxidase (HRP; 250 mU/mL final concentration) in assay buffer (HBSS) was dispensed into all wells of a 1536-well assay plate (solid-bottom black plate; Greiner Bio One, Monroe, NC).
# 2. A Wako Pin-tool (Wako Automation, Richmond, VA) was used to transfer 16 nL of compounds (consisting of 7-plates in qHTS format, final concentration range 18.3 nM to 114 uM) or control DA3003 (final concentration range 1.22 nM to 40 uM).
# 3. 15 min. incubation at room temperature protected from light.
# 4. 1 uL of DTT (prepared fresh; final concentration 250 uM) was dispensed for a final assay volume of 4 uL.
# 5. Plates were centrifuged (121xg, 15 seconds) and incubated for 30 minutes at room temperature protected from light.
# 6. Samples were read for fluorescence (Ex/Em = 525(20)/598(25) nm) on a ViewLux CCD imager (PerkinElmer). Data were normalized to DMSO (0% activity) and DA3003 (10 uM final concentration; 100% activity) and the resulting percent inhibition data were fitted to a 4-parameter Hill equation using NCATS in-house software.
row,SMILES,redox activity (% of DA3003)
1,C/C=C(\C)C(=O)O[C@@H]1CC2[C@@H](CC=C3C[C@@H](O[C@H]4C[C@H](OC)[C@H](O[C@H]5C[C@H](OC)[C@H](O[C@@H]6O[C@H](C)[C@@H](O[C@H]7C[C@H](OC)[C@H](O[C@@H]8O[C@H](CO)[C@@H](O)[C@H](O)[C@H]8O)[C@@H](C)O7)[C@H](OC)[C@H]6O)[C@@H](C)O5)[C@@H](C)O4)CC[C@@]32C)[C@@]2(O)CC[C@H](C(C)=O)[C@@]12C (stereo not given in full),-4.24% [at 11.5 µM]
2,Nc1nc2c(ncn2[C@@H]2O[C@@H]3COP(=O)(O)O[C@H]3[C@H]2O)c(=O)[nH]1,-0.528%
3,C[C@@H]1O[C@@H](O[C@H]2[C@H](OC(=O)[C@]34CCC(C)(C)C[C@H]3C3=CCC5[C@@]6(C)CC[C@H](O[C@@H]7O[C@H](C(=O)O)[C@@H](O)[C@H](O)[C@H]7O[C@@H]7O[C@H](CO)[C@H](O)[C@H](O)[C@H]7O)[C@@](C)(C=O)C6CC[C@@]5(C)[C@]3(C)C[C@H]4O)O[C@H](C)[C@H](O[C@@H]3O[C@H](C)[C@H](O)[C@H](O)[C@H]3O)[C@@H]2O)[C@H](O)[C@H](O)[C@H]1O[C@@H]1OC[C@@H](O)[C@H](O[C@@H]2O[C@H](CO)[C@@H](O)[C@H](O)[C@H]2O)[C@H]1O (stereo not given in full),3.32% [at 6.41 µM]
4,CC[C@@H](O)C[C@@H]1C(C)=C[C@@H]2CCCC[C@@H]2[C@@]1(C)C(=O)O,4.54%
5,Nc1ncnc2c1ncn2CCNCCCCCO,-1.6%
6,COc1cc2c(cc1OC)N1C(=O)C[C@]34C=CCN5CC[C@@H]2[C@@H](CC3)[C@]514,11.5%
7,OCCc1ccc(O[C@@H]2O[C@H](CO)[C@@H](O)[C@H](O)[C@H]2O)cc1,-8.56%
8,COCCN1CCN(Cc2ccc(-c3n[nH]c4c3C(=O)c3c(NC(=O)NN5CCOCC5)cccc3-4)cc2)CC1,12.5%
9,CC1=CC2/C=C(\C)CC[C@@H](O)[C@@H](O)[C@@H]3O[C@@H]3C(=O)[C@]23C(=O)N[C@@H](CC(C)C)[C@@H]3[C@@H]1C (stereo not given in full),-1.05% [at 25.6 µM]
10,O=C1CCC=CC1(O)C(=O)OCc1ccccc1O[C@@H]1O[C@H](CO)[C@@H](O)[C@H](O)[C@H]1O (stereo not given in full),-2.62% [at 25.6 µM]
11,CC1(C)CC[C@]2(C(=O)O)CC[C@]3(C)C(=CCC4[C@@]5(C)CC[C@H](O[C@@H]6O[C@H](C(=O)O)[C@@H](O[C@@H]7OC[C@@H](O)[C@H](O)[C@H]7O)[C@H](O)[C@H]6O)C(C)(C)C5CC[C@]43C)C2C1O (stereo not given in full),2.93% [at 25.6 µM]
12,OC[C@H]1O[C@@H](O[C@H]2[C@H](OCCc3ccccc3)O[C@H](CO)[C@@H](O)[C@@H]2O)[C@H](O)[C@@H](O)[C@@H]1O,-9.91% [at 25.6 µM]
13,O=C1CCC(c2ccccc2)(C2CCN(Cc3ccc(I)cc3)CC2)C(=O)N1 (stereo not given),2.11%
14,CC(NC(=O)CCc1nc2ccccc2c(=O)[nH]1)c1ccccc1 (stereo not given),-5.73%
15,COC1C(CO)OC(n2cnc3c(=O)[nH]cnc32)C1O (stereo not given),0.947%
16,COc1cc(/C=C/CO)cc(OC)c1O[C@@H]1O[C@H](CO[C@@H]2O[C@H](CO)[C@@H](O)[C@H](O)[C@H]2O)[C@@H](O)[C@H](O)[C@H]1O,-10.6% [at 25.6 µM]
17,CCC[C@@H]1O[C@@H]2C[C@H]3[C@@H]4CCC5=CC(=O)C=C[C@]5(C)[C@H]4[C@@H](O)C[C@]3(C)[C@]2(C(=O)CO)O1,11.9%
18,C=CC(=O)N1CCN(C(=O)CNc2cc(I)c(Cl)cc2O)CC1,-4.67%
19,C=C1C(=O)O[C@@H]2/C=C(\C)C(=O)/C=C/[C@](C)(O)C[C@@H](OC(=O)C(C)C)[C@@H]12,2.96%
20,Cc1ccc(-c2c(C(=O)CF)n(CCCO)c3ncnc(N)c23)cc1,12.5%

row,SMILES,redox activity (% of DA3003)
1,O=C1CCC(=O)N(O)CCCCCNC(=O)CCC(=O)N(O)CCOCCNC(=O)CCC(=O)N(O)CCCCCN1,2.15% [at 25.6 µM]
2,OC/C=C/c1ccc(O[C@@H]2O[C@H](CO)[C@@H](O)[C@H](O)[C@H]2O)cc1,-0.253%
3,N#Cc1c(Oc2ccc(F)c(NC(=O)Cc3cccc(C(F)(F)F)c3)c2)ccc2nc(NC(=O)C3CC3)sc12,-10.9%
4,COC(=O)C1=COC(O[C@@H]2O[C@H](CO)[C@@H](O)[C@H](O)[C@H]2O)[C@H]2[C@@H]1[C@H](OC(=O)CCc1ccc(O)cc1)C[C@]2(C)O (stereo not given in full),-3.16% [at 25.6 µM]
5,O=C(O)c1ccc(CN2CCC(CN[C@@H]3C[C@H]3c3ccccc3)CC2)cc1,11.1%
6,COc1ccc(CNC(=O)c2cc(-c3cncc(C)c3)ncc2-c2nccs2)nc1OC,-5.28%
7,COC1CC(O[C@H]2CC[C@@]3(C)C(CCC4C3[C@H](OC(C)=O)[C@@H](OC(=O)/C=C/c3ccccc3)[C@]3(C)C(C(C)=O)CC[C@]43O)C2)OC(C)C1OC1CC(OC)C(OC2CC(OC)C(OC3OC(C)C(OC4OC(CO)C(O)C(O)C4O)C(OC)C3O)C(C)O2)C(C)O1 (stereo not given in full),-6.18% [at 11.5 µM]
8,C=C1[C@@H]2CC[C@@H]3[C@@](CCC4C(C(=O)O)(C(=O)O)C[C@@H](O[C@@H]5O[C@H](CO)[C@@H](O)[C@H](O)[C@H]5OC(=O)CC(C)C)C[C@]43C)(C2)[C@H]1O (stereo not given in full),-17% [at 25.6 µM]
9,CN(C)C/C=C/C(=O)Nc1cccc(C(=O)Nc2ccc(Nc3nccc(-c4cccnc4)n3)cc2)c1,0.0839%
10,CCS(=O)(=O)N1CCN(c2ccc(Nc3ncc(C(N)=O)c(NC4CC4)n3)cc2)CC1,0.813%
11,CC(Cc1cc2c(c(C(N)=O)c1)N(CCCO)CC2)NCCOc1ccccc1OCC(F)(F)F (stereo not given),-7.09%
12,O=C(Cc1ccc(-c2ccccc2)cc1)NC1CCC1,-4.12%
13,COC(=O)c1cc(OC)cc(OC)c1C(=O)c1c(OC)cc2c(c1O)C1CCCC(C)(O2)O1 (stereo not given),-3.35% [at 25.6 µM]
14,COc1ccc(CC2NCCc3c2[nH]c2ccc(C)cc32)cc1OC (stereo not given),5.67%
15,C=C1CC[C@@H]2[C@@](C)(CO[C@@H]3O[C@H](CO)C(O)[C@H](O)C3O)[C@H](O)CC[C@@]2(C)[C@@H]1CC/C(C)=C/CO (stereo not given in full),11.9% [at 11.5 µM]
16,O=C(O)CCCCCC[C@H]1C(=O)NC(=O)N1CC[C@@H](O)C1CCCCC1,3.46%
17,CS(=O)(=O)c1ccc([C@H](CC2CCCC2)C(=O)Nc2nccs2)cc1,7.28%
18,Cc1ccccc1C#Cc1ccc(CCC(=O)O)cc1,7.85%
19,O=C(CC1C(=O)Nc2ccccc21)OC[C@H]1O[C@@H](OCCc2ccc(O)cc2)[C@H](O)[C@@H](O)[C@@H]1O (stereo not given in full),4.63% [at 25.6 µM]
20,COc1ccc(C2=N[C@@H](c3ccc(Cl)cc3)[C@@H](c3ccc(Cl)cc3)N2C(=O)N2CCNC(=O)C2)c(OC(C)C)c1,4.97%
